Measurements reported in the supplement of paper PMC9135407.
Structures can show the parent of a compound that is named as a salt.

Test system: primary human hepatic stellate cells (donor 1)
Assay: ACTA2 mRNA fold change vs DMSO (normalised to PSMB2); higher = more ACTA2 expression
Details: 48 h
Experimental: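 Secondary qRT-PCR screen in primary human HSCs (donor 1), 384-well plates, with compounds dispensed in quadruplicate and incubated for 48 h. Cells-to-CT lysates were used for multiplexed TaqMan qPCR of ACTA2 or COL1A1 with PSMB2 as reference. Fold changes versus DMSO come from a linear model (Ct_gene ~ Ct_PSMB2 + plate + chemical). A hit is defined as COL1A1 and ACTA2 FC <0.5 (FDR <0.05) with PSMB2 between 0.2 and 2.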

Compound | ACTA2 mRNA fold change
CCCCCCCCc1ccc(CCC(N)(CO)CO)cc1 [Fingolimod (FTY720) HCl] (11.1 µM) | 0.301
Cc1ccc(NC(=O)C(C)C)cc1C1CCN(Cc2ccc(Oc3ccc(F)c(F)c3)cc2)CC1 (33.3333 µM) | 0.0197
Nc1ccc(C(=O)Nc2cccc(-c3nc(N4CCOCC4)c4oc5ncccc5c4n3)c2)cn1 (6.66667 µM) | 1.8
CN1CCN(C2=Cc3ccccc3Oc3ccc(Cl)cc32)CC1 (33.3333 µM) | 0.196
Clc1ccc(C2(c3ccc(-c4cn[nH]c4)cc3)CCNCC2)cc1 (33.3333 µM) | 0.0459
O=C1NC(=O)/C(=C/c2ccc(-c3ccc(F)cc3O)o2)S1 (33.3333 µM) | 0.0492
CN1CCN2c3ccccc3Cc3ccccc3C2C1 (stereo not given) [Mianserin hcl] (25.2333 µM) | 0.899
O=C(O[C@H]1CN2CCC1CC2)N1CCc2ccccc2[C@@H]1c1ccccc1 [Solifenacin succinate] (33.3333 µM) | 0.257
CCN(CC)CCOc1ccc(Cc2ccccc2)cc1 [DPPE fumarate] (33.3333 µM) | 0.397
C#CC1(O)CC[C@H]2[C@@H]3CCC4=CC(=O)CC[C@@H]4[C@H]3CC[C@@]21CC (stereo not given in full) [Norgestrel] (21.3333 µM) | 0.714
Cn1cc(CNCC2CCN(c3ncc(C(=O)NO)cn3)CC2)c2ccccc21 [Quisinostat] (33.3333 µM) | 0.00604
CC(C)c1cc(-c2n[nH]c(=O)n2-c2ccc3c(ccn3C)c2)c(O)cc1O [Ganetespib (STA-9090)] (33.3333 µM) | 0.605
NC[C@@H]1O[C@H](C23CC4CC(CC(C4)C2)C3)Cc2c1ccc(O)c2O (33.3333 µM) | 0.309
CNc1nccc(-c2cccnc2Oc2cc(C(=O)Nc3cccc(C(F)(F)F)c3)ccc2C)n1 (33.3333 µM) | 0.569
NC1(c2ccc(-c3nc4ccn5c(=O)[nH]nc5c4cc3-c3ccccc3)cc2)CCC1 (11.1 µM) | 0.33
CCCCc1oc2ccccc2c1C(=O)c1cc(I)c(OCCN(CC)CC)c(I)c1 (33.3333 µM) | 0.0284
NS(=O)(=O)C#Cc1ccccc1 [Pifithrin->m] (33.3333 µM) | 0.0598
CC[C@]1(O)C[C@@H]2CN(CCc3c([nH]c4ccccc34)[C@@](C(=O)OC)(c3cc4c(cc3OC)N(C)[C@H]3[C@@](O)(C(=O)OC)[C@H](OC(C)=O)[C@]5(CC)C=CCN6CC[C@]43[C@@H]65)C2)C1 [Vinblastine sulfate] (33.3333 µM) | 0.02
C[C@]12CC[C@H](O)CC1=CC[C@@H]1[C@@H]2CC[C@]2(C)C(n3cnc4ccccc43)=CC[C@@H]12 [Galeterone] (33.3333 µM) | 0.0205
CS(=O)(=O)CCNCc1ccc(-c2ccc3ncnc(Nc4ccc(OCc5cccc(F)c5)c(Cl)c4)c3c2)o1 (6.66667 µM) | 1.05

Compound | ACTA2 mRNA fold change
Cc1ccc2c(c1)c1c3n2CCNC3CCC1 (stereo not given) [Pirlindole mesylate] (20.6667 µM) | 0.712
CCCSc1ccc2[nH]c(NC(=O)OC)nc2c1 [Albendazole] (33.3333 µM) | 0.173
O=C(Nc1ncc(SCCN2CCCC2)s1)[C@]1(c2ccc(S(=O)(=O)C3CC3)cc2)C[C@H]1C1CCCCC1 (11.1 µM) | 0.00928
CCN(CC)CC#CCOC(=O)C(O)(c1ccccc1)C1CCCCC1 (stereo not given) [Oxybutynin chloride] (16.9333 µM) | 1.09
CCN(CC)CCCCNc1ncc2cc(-c3c(Cl)cccc3Cl)c(NC(=O)NC(C)(C)C)nc2n1 (33.3333 µM) | 0.196
C[C@@H](CN1CCC(n2c(=O)[nH]c3cc(Cl)ccc32)CC1)NC(=O)c1ccc2ccccc2c1 (33.3333 µM) | 0.045
C#C[C@]1(O)CC[C@H]2[C@@H]3CCC4=Cc5oncc5C[C@]4(C)[C@H]3CC[C@@]21C [Danazol] (33.3333 µM) | 0.0332
CNCCCC1c2ccccc2C=Cc2ccccc21 [Protryptyline hydrochloride] (22.2333 µM) | 0.577
CNCc1ccc(-c2[nH]c3cc(F)cc4c3c2CCNC4=O)cc1 (33.3333 µM) | 0.864
O=C1Nc2ccccc2/C1=C1/Nc2ccccc2C1=O [Indirubin] (63.5333 µM) | 1.06
CC(/C=C/C(=O)NO)=C\[C@@H](C)C(=O)c1ccc(N(C)C)cc1 [Trichostatin A] (3.33333 µM) | 0.0381
CNCc1ccc(C)c(NC(=O)c2ccc(Nc3nc(-c4ccccc4)c4ccccc4n3)cc2)c1 (33.3333 µM) | 0.0244
CC(C)c1ccc(C(=O)c2cccs2)c(SCCCCCCCCN(C)C)n1 (33.3333 µM) | 0.846
CN1CCC(CNc2ccc3ncc(-c4cccc(OC(F)(F)F)c4)n3n2)CC1 (6.66667 µM) | 1.23
Cc1nc(Nc2ncc(C(=O)Nc3c(C)cccc3Cl)s2)cc(N2CCN(CCO)CC2)n1 (33.3333 µM) | 0.192
Cc1nc2ccc(-n3ncc(C(=O)c4cc5ccccc5[nH]4)c3N)cc2[nH]1 (33.3333 µM) | 0.785
COc1ccccc1OCCNCC(O)COc1cccc2[nH]c3ccccc3c12 (stereo not given) [Carvedilol] (33.3333 µM) | 0.0773
O=C(Nc1cc(C(F)(F)F)cc(C(F)(F)F)c1)c1cc(Cl)ccc1O (33.3333 µM) | 0.0138
Cc1ccc(S(=O)(=O)/C=C/C#N)cc1 (33.3333 µM) | 0.24
COc1cc2ncn(-c3cc(OCc4ccccc4C(F)(F)F)c(C(N)=O)s3)c2cc1OC (33.3333 µM) | 0.333
